# Source: the supplement of paper PMC12350171
# Where a name gives a salt, the structure may show the parent alone. A number with no mark means an inactive call.
# Experiments:
# Conditions in all cases: 20 µM
# [1] = test system: Salmonella enterica typhimurium; test: growth AUC normalised to DMSO control (fraction of control); higher = less growth inhibition, active = hit call of the paper
# Outline: (§1)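 Hemin and NAD were added to the medium for Haemophilus parainfluenzae. All pathogens, after two anaerobic passages, were inoculated at a starting OD578 of 0.01 into pre-reduced mGAM plates with 20 μM compound and 1% DMSO under breathable seals, and OD578 was read hourly for 24 h in three biological replicates. AUC of each growth curve was obtained with the trapezoidal rule up to the exponential-to-stationary transition and normalised to DMSO controls from the same plate.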
# Shigella flexneri = test: as above
# Outline: as §1
# Vibrio cholerae = test: as above
# Outline: as §1
# [2] = test system: Yersinia pseudotuberculosis; test: as above
# Outline: as §1
# P. vulgatus RND KO = test: growth AUC normalised to DMSO control (median) (fraction of control); higher = less growth inhibition, active = hit call of the paper
# Outline: (§2)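 In 96-well plates of mGAM seeded at OD578 0.01, strains that had been passaged twice overnight without oxygen were exposed to approved-drug library compounds at 20 μM with 1% DMSO. Hourly OD578 readings were taken for 24 h in an anaerobic incubator. The trapezoidal-rule area under the curve, with curves truncated at entry into stationary phase, was expressed relative to same-plate vehicle wells as the median of three biological replicates.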
# P. vulgatus WT = test: as above
# Outline: as §2
# [3] = test system: S. enterica typhimurium WT; test: as above
# Outline: as §2
# [4] = test system: S. enterica typhimurium tolC KO; test: as above
# Outline: as §2
# 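For growth AUC normalised to DMSO control (median) in this document: active when median AUC fell below 0.1.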
SMILES,growth AUC normalised to DMSO control [1],growth AUC normalised to DMSO control (Shigella flexneri),growth AUC normalised to DMSO control (Vibrio cholerae),growth AUC normalised to DMSO control [2],growth AUC normalised to DMSO control (P. vulgatus RND KO),growth AUC normalised to DMSO control (P. vulgatus WT),growth AUC normalised to DMSO control [3],growth AUC normalised to DMSO control [4]
N=C(NCCCCCCNC(=N)NC(=N)Nc1ccc(Cl)cc1)NC(=N)Nc1ccc(Cl)cc1 [Chlorhexidine],0.355 (active),0.0156 (active),0.954,0.307 (active),0.00823 (active),0.0134 (active),0.942,0.816
CCN(CC)CCNC(=O)c1cc(S(C)(=O)=O)ccc1OC [Tiapride hydrochloride],0.985,0.992,1,1.01,0.961,0.952,0.992,0.999
C#C[C@]1(O)CC[C@H]2[C@@H]3CCC4=CC(=O)CC[C@@H]4[C@H]3CC[C@@]21CC [(D-) Norgestrel],0.98,0.938,0.961,0.979,0.989,0.974,0.998,1
OC(CCN1CCCCC1)(c1ccccc1)C1CC2C=CC1C2 (stereo not given) [Biperiden hydrochloride],0.987,0.967,0.934,1,0.994,1.01,1.01,0.946
NS(=O)(=O)c1cc2c(cc1Cl)N=CNS2(=O)=O [Chlorothiazide],1.01,0.998,1.02,1.01,1.03,1.07,1.01,1.01
"CCN(CC)CCOc1ccc(C(=C(Cl)c2ccccc2)c2ccccc2)cc1 [(Z,E) Clomiphene citrate]",1.02,1.02,1.01,1.02,0.902,0.964,1.01,0.983
CC(C)(C)c1ccc(C(O)CCCN2CCC(C(O)(c3ccccc3)c3ccccc3)CC2)cc1 (stereo not given) [Terfenadine],1.01,0.999,0.982,1.03,0.907,0.892,1.01,0.88
CCSc1ccc2c(c1)N(CCCN1CCN(C)CC1)c1ccccc1S2 [Thiethylperazine maleate],1,1.02,0.983,0.99,1,1,0.996,0.91
CN1C(=O)OC(C)(C)C1=O [Trimethadione],0.996,0.943,0.982,0.992,0.971,0.977,0.999,1
CN(C)CCOC(=O)C(c1ccccc1)C1(O)CCCC1 (stereo not given) [Cyclopentolate hydrochloride],1.02,1.01,1,1.02,0.98,0.993,0.999,1
CC(NCCc1ccc(O)cc1)C(O)c1ccc(O)cc1 (stereo not given) [Ritodrine hydrochloride],1.01,1.02,0.999,1,1,1.01,1,0.997
CC[N+](CC)(CC)CCOc1cccc(OCC[N+](CC)(CC)CC)c1OCC[N+](CC)(CC)CC [Gallamine triethiodide],1,1.02,1.01,1.02,1.02,1.02,1.01,1.01
Cc1onc(-c2c(Cl)cccc2Cl)c1C(=O)N[C@@H]1C(=O)N2[C@@H]1SC(C)(C)[C@@H]2C(=O)O [Dicloxacillin sodium salt hydrate],0.997,1.01,1,1.01,0.081 (active),0.0487 (active),1.01,0.00514 (active)
CN1C2CCCC1CC(NC(=O)c1nn(C)c3ccccc13)C2 (stereo not given) [Granisetron],1,1.02,1.01,1,1,0.987,0.982,1
Oc1ncnc2[nH]ncc12 [Allopurinol],0.996,1.03,1.02,1,1.03,1.04,0.999,0.99
CCN(CC)CCOC(=O)C(c1ccccc1)c1ccccc1 [Adiphenine hydrochloride],0.974,0.99,1.01,1,1.03,1.03,0.995,1
O=C(O)CCNC(=O)c1ccc(/N=N/c2ccc(O)c(C(=O)O)c2)cc1 [Balsalazide disodium salt],1.03,1.03,1.05,1,1.02,1.08,0.996,1.02
Cc1ccc(N(CC2=NCCN2)c2cccc(O)c2)cc1 [Phentolamine hydrochloride],1.03,1.01,1.02,0.975,1,0.991,0.999,0.99
CCCc1cc(=O)[nH]c(=S)[nH]1 [Propylthiouracil],0.987,0.991,1,0.993,1.02,1.05,1.01,0.996
O=S(=O)(O)c1cc(O)ccc1O [Ethamsylate diethylammonium salt],1,0.998,0.999,1.01,0.99,0.994,1,0.999
CCC(C)(CN(C)C)OC(=O)c1ccccc1 (stereo not given) [Amyleine hydrochloride],0.992,0.989,0.989,1.01,0.995,1.01,0.983,1.01
CN1CCCC(n2nc(Cc3ccc(Cl)cc3)c3ccccc3c2=O)CC1 (stereo not given) [Azelastine hydrochloride],1.01,0.989,0.932,0.969,1.01,1,1,0.935
CC[C@H]1OC(=O)[C@H](C)[C@@H](O[C@H]2C[C@@](C)(OC)[C@@H](O)[C@H](C)O2)[C@H](C)[C@@H](O[C@@H]2O[C@H](C)C[C@H](N(C)C)[C@H]2O)[C@](C)(O)C[C@@H](C)/C(=N\OCOCCOC)[C@H](C)[C@@H](O)[C@]1(C)O [Roxithromycin],0.84 (active),0.82 (active),0.0242 (active),0.954,0.0176 (active),0.0119 (active),0.899,0.0779 (active)
CN(C)CCN(Cc1ccc(Cl)cc1)c1ccccn1 [Chloropyramine hydrochloride],0.97,1.03,0.977,1.02,1.07,1.05,0.988,0.953
CC(C)(C)NC[C@H](O)COc1ccccc1C1CCCC1 [Penbutolol sulfate],1.01,1.02,1,1.02,0.994,1.01,1,0.947
c1ccc(CC2=NCCN2)cc1 [Tolazoline hydrochloride],1.01,1.02,1.02,1.01,1.02,1.07,0.987,1.01
C[C@]12C=CC(=O)C=C1CC[C@H]1[C@@H]3C[C@@H](O)[C@](O)(C(=O)CO)[C@@]3(C)C[C@H](O)[C@@]12F [Triamcinolone],1,0.977,1,1,1.01,0.98,0.997,1.01
CN1C(=O)CC(c2ccccc2)C1=O (stereo not given) [Phensuximide],1.01,1.04,1.03,1.02,1.02,1.04,1,0.993
CNC[C@H](O)[C@@H](O)[C@H](O)[C@H](O)CO [Meglumine],1.02,1,1.04,0.984,1.01,1.04,1.01,1
CC[C@H]1OC(=O)[C@H](C)[C@@H](O[C@H]2C[C@@](C)(OC)[C@@H](O)[C@H](C)O2)[C@H](C)[C@@H](O[C@@H]2O[C@H](C)C[C@H](N(C)C)[C@H]2O)[C@](C)(O)C[C@@H](C)[C@@H]2N[C@@H](COCCOC)O[C@H]([C@H]2C)[C@]1(C)O [Dirithromycin],0.879 (active),0.915,0.154 (active),1,0.0107 (active),0.0116 (active),0.862,0.00235 (active)
